According to PubChem BioAssay (NCI):
The panel holds about 79,000 compounds, 15% with a hit somewhere; the sample as a whole holds those more often. Activity calls are given as the source filed them. No stated cut-off is given here; in the data, active means growth inhibition above about 70%; inactive means the rest.

How the values were obtained:
[1] = NCI Yeast Anticancer Drug Screen. Data for the rad52 strain (AID 147);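 further: 0% = growth of vehicle-treated control cultures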; settings: S. cerevisiae rad52 mutant growth inhibition, hits give high values
Method in brief: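 Vehicle-treated cultures served as the reference for growth inhibition of compound-exposed yeast bearing a DNA repair mutation.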

[2] = NCI Yeast Anticancer Drug Screen. Data for the wt1 strain (AID 149);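 further: 0% = growth of vehicle-treated wt1 cultures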; settings: S. cerevisiae wt1 strain (SPY 50644) growth inhibition, hits give high values
Method in brief: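 Vehicle-normalised growth inhibition; strain wt1; compound exposure.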

[3] = NCI Yeast Anticancer Drug Screen. Data for the rad50EPP+ strain (AID 151);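 further: 0% = growth of vehicle-treated control cultures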; settings: S. cerevisiae rad50 mutant strain, hits give high values
Method in brief: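 In this screen, rad50EPP+ yeast were exposed to compounds. Growth inhibition was scored against vehicle-treated controls.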

[4] = NCI Yeast Anticancer Drug Screen. Data for the mgt1 strain (AID 153); settings: S. cerevisiae mgt1 mutant growth inhibition, hits give high values
Method in brief: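 mgt1 strain exposed; growth vs vehicle control recorded as inhibition.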

[5] = NCI Yeast Anticancer Drug Screen. Data for the rad50 strain (AID 155);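 further: 0% = growth of vehicle-only cultures of the same strain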; settings: S. cerevisiae rad50 strain growth inhibition, hits give high values
Method in brief: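 A DNA repair-deficient yeast mutant serves as the test organism; compound-induced growth inhibition is calculated against vehicle-treated cells.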

[6] = NCI Yeast Anticancer Drug Screen. Data for the mec2-1 strain (AID 157); settings: S. cerevisiae mec2-1 strain, hits give high values
Method in brief: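 Vehicle-treated cultures served as reference for growth inhibition of compound-exposed mec2-1 yeast.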

[7] = NCI Yeast Anticancer Drug Screen. Data for the rad14 strain (AID 159);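 further: 0% = growth of vehicle-treated control cultures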; settings: S. cerevisiae rad14 strain growth inhibition, hits give high values
Method in brief: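 Vehicle-treated cultures served as the baseline for growth inhibition of a DNA repair-mutant yeast strain exposed to each compound.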

[8] = NCI Yeast Anticancer Drug Screen. Data for the sgs1 mgt1 strain (AID 161);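 further: 0% = growth of cultures given vehicle only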; settings: S. cerevisiae sgs1 mgt1 strain, hits give high values
Method in brief: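 Read-out: growth inhibition vs vehicle controls. Cells: mutant yeast strain deficient in DNA damage repair.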

[9] = NCI Yeast Anticancer Drug Screen. Data for the CLN2oe strain (AID 163);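 further: 0% = growth of vehicle-only control cultures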; settings: S. cerevisiae CLN2oe strain, hits give high values
Method in brief: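 Inhibition relative to vehicle-treated yeast is reported. Cells: strain with genetic alteration in cell-cycle control, grown with compound.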

[10] = NCI Yeast Anticancer Drug Screen. Data for the cln2 rad14 strain (AID 165);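 further: 0% = growth equal to vehicle treated cultures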; settings: S. cerevisiae cln2 rad14 strain, hits give high values
Method in brief: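 Each compound was tested on cln2 rad14 yeast. Inhibition of growth was calculated against vehicle-exposed controls.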

[11] = NCI Yeast Anticancer Drug Screen. Data for the bub3 strain (AID 167); settings: S. cerevisiae bub3 mutant strain, hits give high values
Method in brief: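 Inhibition values come from growth of compound-treated mutant yeast normalised to vehicle-treated controls.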

[12] = NCI Yeast Anticancer Drug Screen. Data for the wt2 strain (AID 169);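 further: 0% = growth of vehicle-treated yeast cultures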; settings: S. cerevisiae wt2 strain growth inhibition, hits give high values
Method in brief: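 Inhibition of yeast growth was determined after compound treatment, normalised to controls receiving only vehicle.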

[13] = NCI Yeast Anticancer Drug Screen. Data for the sgs1 strain (AID 173);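 further: 0% = growth of vehicle-only control cultures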; settings: S. cerevisiae sgs1 mutant, hits give high values
Method in brief: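 Screen format: yeast with repair or checkpoint alterations, compound exposure, growth read relative to vehicle.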

[14] = NCI Yeast Anticancer Drug Screen. Data for the mlh1 rad18 strain (AID 175); settings: S. cerevisiae mlh1 rad18 strain growth inhibition, hits give high values
Method in brief: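 Vehicle-treated cultures served as the reference for growth inhibition in a yeast strain carrying DNA damage repair alterations exposed to each compound.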

[15] = NCI Yeast Anticancer Drug Screen. Data for the rad18 strain (AID 177); settings: S. cerevisiae rad18 mutant growth inhibition, hits give high values
Method in brief: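 Test articles were incubated with altered yeast defective in DNA damage repair. Results are given as inhibition of growth versus vehicle.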

[16] = at 5.0 µM (retest, dose inferred, filed as 0.5)
[17] = at 50.0 µM (retest, dose inferred, filed as 5.0)

Measured: growth inhibition

O=[N+]([O-])c1cc(Cl)ccc1S(=O)(=O)c1ccc(Cl)cc1[N+](=O)[O-]
active: [1]; at 33.0 µM 86% | [1]; at 100.0 µM 78% | [2]; at 33.0 µM 85% | [2]; at 100.0 µM 78% | [3]; at 33.0 µM 72% | [4]; at 33.0 µM 84% | [4]; at 100.0 µM 78% | [5]; at 33.0 µM 90% | [5]; [17] 92% | [5]; at 50.0 µM 76.8% | [5]; at 100.0 µM 81% | [6]; at 33.0 µM 89% | [6]; [17] 93% | [6]; at 50.0 µM 83% | [6]; at 100.0 µM 84% | [7]; at 33.0 µM 88% | [7]; at 100.0 µM 81% | [8]; [17] 91% | [8]; at 50.0 µM 84.3% | [9]; at 33.0 µM 82% | [9]; at 100.0 µM 79% | [10]; [17] 91% | [10]; at 50.0 µM 79.9% | [11]; [16] 73% | [11]; at 11.0 µM 80% | [11]; at 33.0 µM 93% | [11]; [17] 94% | [11]; at 50.0 µM 83.7% | [11]; at 100.0 µM 90% | [12]; at 33.0 µM 88% | [12]; at 100.0 µM 84% | [13]; at 33.0 µM 91% | [13]; at 100.0 µM 84% | [14]; [17] 91% | [14]; at 50.0 µM 80.8% | [15]; at 33.0 µM 91% | [15]; at 100.0 µM 87%
inactive: [1]; at 1.2 µM -25% | [1]; at 3.7 µM -8% | [1]; at 11.0 µM 40% | [2]; at 1.2 µM -13% | [2]; at 3.7 µM -19% | [2]; at 11.0 µM 0% | [3]; at 1.2 µM -6% | [3]; at 3.7 µM 20% | [3]; at 11.0 µM 55% | [3]; at 100.0 µM 64% | [4]; at 1.2 µM -29% | [4]; at 3.7 µM -27% | [4]; at 11.0 µM 0% | [5]; at 1.2 µM -31% | [5]; at 3.7 µM -21% | [5]; [16] 14% | [5]; at 11.0 µM 41% | [6]; at 1.2 µM -12% | [6]; at 3.7 µM 10% | [6]; [16] 4% | [6]; at 11.0 µM 20% | [7]; at 1.2 µM -15% | [7]; at 3.7 µM -11% | [7]; at 11.0 µM 25% | [8]; [16] 16% | [9]; at 1.2 µM -2% | [9]; at 3.7 µM -4% | [9]; at 11.0 µM 9% | [10]; [16] 13% | [11]; at 1.2 µM -21% | [11]; at 3.7 µM 7% | [12]; at 1.2 µM 0% | [12]; at 3.7 µM 4% | [12]; at 11.0 µM 21% | [13]; at 1.2 µM -3% | [13]; at 3.7 µM 13% | [13]; at 11.0 µM 35% | [14]; [16] 25% | [15]; at 1.2 µM 8% | [15]; at 3.7 µM 9% | [15]; at 11.0 µM 63%

CC(CC/C(=N/O)c1ccccc1)(CC/C(=N\O)c1ccccc1)[N+](=O)[O-] (stereo unspecified)
inactive: [1]; at 1.2 µM 1% | [1]; at 3.7 µM 2% | [1]; at 11.0 µM -4% | [1]; at 33.0 µM 4% | [2]; at 1.2 µM -1% | [2]; at 3.7 µM -5% | [2]; at 11.0 µM -7% | [2]; at 33.0 µM 0% | [2]; at 100.0 µM 26% | [3]; at 1.2 µM -3% | [3]; at 3.7 µM 2% | [3]; at 11.0 µM -1% | [3]; at 33.0 µM 2% | [3]; at 100.0 µM 0% | [4]; at 1.2 µM -5% | [4]; at 3.7 µM -3% | [4]; at 11.0 µM -4% | [4]; at 33.0 µM -5% | [4]; at 100.0 µM 57% | [5]; at 1.2 µM 5% | [5]; at 3.7 µM 3% | [5]; [16] 4% | [5]; at 11.0 µM -1% | [5]; at 33.0 µM 4% | [5]; [17] 66% | [5]; at 50.0 µM 11.4% | [6]; at 1.2 µM -3% | [6]; at 3.7 µM -3% | [6]; [16] -11% | [6]; at 11.0 µM -5% | [6]; at 33.0 µM -5% | [6]; [17] 21% | [6]; at 100.0 µM 56% | [7]; at 1.2 µM -2% | [7]; at 3.7 µM 1% | [7]; at 11.0 µM -5% | [7]; at 33.0 µM -3% | [7]; at 100.0 µM 65% | [8]; [16] 0% | [8]; [17] 53% | [8]; at 50.0 µM 37% | [9]; at 1.2 µM -7% | [9]; at 3.7 µM -11% | [9]; at 11.0 µM -13% | [9]; at 33.0 µM -12% | [10]; [16] 2% | [10]; [17] 39% | [11]; at 1.2 µM -6% | [11]; at 3.7 µM -5% | [11]; [16] 8% | [11]; at 11.0 µM -9% | [11]; at 33.0 µM -9% | [11]; [17] 6% | [11]; at 100.0 µM 52% | [12]; at 1.2 µM -10% | [12]; at 3.7 µM -11% | [12]; at 11.0 µM -16% | [12]; at 33.0 µM -10% | [12]; at 100.0 µM 20% | [13]; at 1.2 µM -13% | [13]; at 3.7 µM 0% | [13]; at 11.0 µM -11% | [13]; at 33.0 µM -11% | [13]; at 100.0 µM 55% | [14]; [16] 5% | [14]; [17] 46% | [15]; at 1.2 µM 0% | [15]; at 3.7 µM -4% | [15]; at 11.0 µM -6% | [15]; at 33.0 µM 0%
active: [1]; at 100.0 µM 74% | [5]; at 100.0 µM 74% | [6]; at 50.0 µM 96.5% | [9]; at 100.0 µM 71% | [10]; at 50.0 µM 91.7% | [11]; at 50.0 µM 90.8% | [14]; at 50.0 µM 96.8% | [15]; at 100.0 µM 84%
